SMILES strings stand for the structures. For some of these results: Measured potencies and affinities stand elsewhere.

Holding throughout (parameters): scale not given: direction of the effect not stated beside the values
Test [1] concerns the target Protein translocase subunit SecA (Escherichia coli (strain K12)) (UniProt P10408). As to the kind of experiment: Assay to Identify E. coli SecA ATPase Inhibitors. The conditions noted are these: 30 µM. The format is functional.
Test [2] deals with T1, Ubiquitin-activating enzyme e1, putative (Leishmania donovani (strain BPK282A1)) (UniProt E9BSI1).
T1 sequence (whole entry): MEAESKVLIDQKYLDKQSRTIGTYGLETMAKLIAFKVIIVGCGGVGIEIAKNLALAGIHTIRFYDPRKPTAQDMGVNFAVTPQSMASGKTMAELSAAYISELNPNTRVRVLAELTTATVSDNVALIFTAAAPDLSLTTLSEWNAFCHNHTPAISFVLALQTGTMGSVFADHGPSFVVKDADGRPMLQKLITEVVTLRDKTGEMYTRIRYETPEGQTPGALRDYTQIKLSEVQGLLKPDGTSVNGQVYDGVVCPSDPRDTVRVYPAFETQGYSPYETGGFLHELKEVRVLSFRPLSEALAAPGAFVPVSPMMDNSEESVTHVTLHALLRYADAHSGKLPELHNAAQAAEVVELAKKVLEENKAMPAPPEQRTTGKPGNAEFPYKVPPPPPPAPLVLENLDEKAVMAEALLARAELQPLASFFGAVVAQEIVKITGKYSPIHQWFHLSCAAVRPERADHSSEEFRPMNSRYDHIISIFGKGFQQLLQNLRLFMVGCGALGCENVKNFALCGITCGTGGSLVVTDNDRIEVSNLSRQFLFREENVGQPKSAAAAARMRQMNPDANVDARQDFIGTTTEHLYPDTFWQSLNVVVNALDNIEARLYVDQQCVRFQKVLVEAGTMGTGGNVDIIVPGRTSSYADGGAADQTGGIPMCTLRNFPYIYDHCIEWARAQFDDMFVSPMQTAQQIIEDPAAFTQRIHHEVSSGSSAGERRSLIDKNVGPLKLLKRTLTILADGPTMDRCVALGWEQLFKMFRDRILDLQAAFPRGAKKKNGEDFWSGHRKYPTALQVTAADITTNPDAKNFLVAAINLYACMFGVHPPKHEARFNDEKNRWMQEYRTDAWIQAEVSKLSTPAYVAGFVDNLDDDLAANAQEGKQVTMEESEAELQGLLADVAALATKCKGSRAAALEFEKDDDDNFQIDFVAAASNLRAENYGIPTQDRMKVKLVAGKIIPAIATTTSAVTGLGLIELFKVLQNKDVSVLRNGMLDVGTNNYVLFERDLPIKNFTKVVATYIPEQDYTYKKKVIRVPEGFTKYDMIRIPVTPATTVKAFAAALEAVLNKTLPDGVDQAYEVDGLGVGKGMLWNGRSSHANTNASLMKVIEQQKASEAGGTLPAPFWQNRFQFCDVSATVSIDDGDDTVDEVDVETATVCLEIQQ
As to the kind of experiment: Leishmania donovani Ubiquitin Activating Enzyme (LdE1). The format is functional. The following applies: 30 µM.

For test [3], the target named is AMP-activated protein kinase, AMPK (Homo sapiens) (UniProt P54646+O43741+P54619+Q9UGJ0+Q9Y478+Q13131+Q9UGI9). Put plainly: AMP-dependent Kinase enzyme assay. An in vitro enzyme assay that detects ADP turnover that is directly proportional to AMPK activity. This uses naive AMPK that is activated during the assay with MK-8722. Format: functional. The following applies: 30 µM.

Test [4] has as its target Sialic acid-binding Ig-like lectin 9 (Homo sapiens) (UniProt Q9Y336). Put plainly: Hs-Siglec9 ALPHAscreen SOP 20170721. The conditions noted are these: 10 µM. For orientation: Alpha assays give light when donor and acceptor beads are brought close together.
Test [5] relates to Trypanosoma cruzi. As to the kind of experiment: Trypanosoma cruzi phosphomannomutase and mannose-1-phosphate guanylyltransferase assay. The format is functional. The conditions noted are these: 10 µM.
Test [6] addresses T2, Arginase-2, mitochondrial (Homo sapiens) (UniProt P78540).
T2 sequence (whole entry): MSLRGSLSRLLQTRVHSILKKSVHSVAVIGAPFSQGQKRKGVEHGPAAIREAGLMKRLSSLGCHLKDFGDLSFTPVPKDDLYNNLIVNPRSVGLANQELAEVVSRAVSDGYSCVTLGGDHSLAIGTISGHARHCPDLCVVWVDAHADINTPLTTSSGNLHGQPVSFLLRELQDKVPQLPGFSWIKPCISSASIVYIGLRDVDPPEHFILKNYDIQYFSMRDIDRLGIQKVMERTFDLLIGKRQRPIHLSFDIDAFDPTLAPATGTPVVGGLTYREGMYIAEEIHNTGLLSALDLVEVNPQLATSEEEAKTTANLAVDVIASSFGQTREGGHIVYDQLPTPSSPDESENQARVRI
As to the kind of experiment: in vitro enzyme assay to detect the production of urea directly proportional to the activity of Arginase II. Further: in the data most compounds retested in dose-response had high values. Format: functional. The conditions noted are these: 33.3 µM.

The target in test [7] is T3, Proteasome subunit beta (Trypanosoma cruzi) (UniProt O96673).
T3 sequence (whole entry): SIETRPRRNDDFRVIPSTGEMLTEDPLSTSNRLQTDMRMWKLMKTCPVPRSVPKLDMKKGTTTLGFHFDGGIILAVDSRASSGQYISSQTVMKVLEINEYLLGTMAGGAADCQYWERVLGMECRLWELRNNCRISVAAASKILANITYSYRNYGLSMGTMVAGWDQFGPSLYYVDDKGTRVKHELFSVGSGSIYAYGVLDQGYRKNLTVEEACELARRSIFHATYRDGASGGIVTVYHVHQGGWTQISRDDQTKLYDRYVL
Put plainly: Trypanosoma cruzi proteasome chymotrypsin-like activity (TcProtChymo) assay. Further: in the data most compounds retested in dose-response had high values. The conditions noted are these: 9.37 µM. The format is functional.

Test [8] is filed under the species Homo sapiens. Put plainly: To identify inhibition of the IFN signalling (Jak-Stat) pathway via expression of an eGFP reporter gene under the control of an IFN-stimulated response element (ISRE) containing MxA promoter. The following applies: 30 µM. Format: functional. (In general: A reporter such as luciferase makes a cellular process visible.)
In test [9] the target is T4, Tyrosyl-tRNA synthetase, putative (Trypanosoma cruzi (strain CL Brener)) (UniProt Q4DSP6).
T4 sequence (whole entry): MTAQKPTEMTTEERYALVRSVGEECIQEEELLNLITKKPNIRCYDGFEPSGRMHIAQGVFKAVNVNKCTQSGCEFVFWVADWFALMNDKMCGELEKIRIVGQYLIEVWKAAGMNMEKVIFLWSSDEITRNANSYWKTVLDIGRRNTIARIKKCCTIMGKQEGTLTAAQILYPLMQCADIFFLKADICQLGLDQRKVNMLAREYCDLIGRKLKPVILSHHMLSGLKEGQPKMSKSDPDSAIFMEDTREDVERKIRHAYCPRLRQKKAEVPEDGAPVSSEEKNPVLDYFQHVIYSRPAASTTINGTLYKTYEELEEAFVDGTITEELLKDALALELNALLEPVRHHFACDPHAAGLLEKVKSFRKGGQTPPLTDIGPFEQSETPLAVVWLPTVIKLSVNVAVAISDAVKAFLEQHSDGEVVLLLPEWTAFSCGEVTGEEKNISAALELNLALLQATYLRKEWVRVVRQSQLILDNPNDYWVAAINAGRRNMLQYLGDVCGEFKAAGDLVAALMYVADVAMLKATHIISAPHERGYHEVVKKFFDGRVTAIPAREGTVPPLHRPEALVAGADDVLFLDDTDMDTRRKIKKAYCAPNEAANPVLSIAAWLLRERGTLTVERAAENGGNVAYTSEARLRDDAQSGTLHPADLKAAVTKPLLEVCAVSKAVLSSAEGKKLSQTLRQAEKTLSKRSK
As to the kind of experiment: Trypanosoma cruzi tyrosyl tRNA synthetase (TcYRS) _High Tyrosine SOP. Further: in the data most compounds retested in dose-response had high values. The format is functional. The conditions noted are these: 30 µM.

In test [10] the target is T4, Tyrosyl-tRNA synthetase, putative (Trypanosoma cruzi (strain CL Brener)). As to the kind of experiment: Trypanosoma cruzi tyrosyl tRNA synthetase (TcYRS) SOP. Format: functional. The following applies: 30 µM.
For test [11], the target named is Chromo domain-containing protein 1 (Saccharomyces cerevisiae (strain ATCC 204508 / S288c) (Baker's yeast)) (UniProt P32657). Put plainly: ScCHD-1 Enzyme Inhibition Assay. Further: in the data most compounds retested in dose-response had high values. Format: functional. The conditions noted are these: 30 µM.
Chain of Chromo domain-containing protein 1 (Saccharomyces cerevisiae (strain ATCC 204508 / S288c) (Baker's yeast)) (P32657 whole entry, the tested form may be a part): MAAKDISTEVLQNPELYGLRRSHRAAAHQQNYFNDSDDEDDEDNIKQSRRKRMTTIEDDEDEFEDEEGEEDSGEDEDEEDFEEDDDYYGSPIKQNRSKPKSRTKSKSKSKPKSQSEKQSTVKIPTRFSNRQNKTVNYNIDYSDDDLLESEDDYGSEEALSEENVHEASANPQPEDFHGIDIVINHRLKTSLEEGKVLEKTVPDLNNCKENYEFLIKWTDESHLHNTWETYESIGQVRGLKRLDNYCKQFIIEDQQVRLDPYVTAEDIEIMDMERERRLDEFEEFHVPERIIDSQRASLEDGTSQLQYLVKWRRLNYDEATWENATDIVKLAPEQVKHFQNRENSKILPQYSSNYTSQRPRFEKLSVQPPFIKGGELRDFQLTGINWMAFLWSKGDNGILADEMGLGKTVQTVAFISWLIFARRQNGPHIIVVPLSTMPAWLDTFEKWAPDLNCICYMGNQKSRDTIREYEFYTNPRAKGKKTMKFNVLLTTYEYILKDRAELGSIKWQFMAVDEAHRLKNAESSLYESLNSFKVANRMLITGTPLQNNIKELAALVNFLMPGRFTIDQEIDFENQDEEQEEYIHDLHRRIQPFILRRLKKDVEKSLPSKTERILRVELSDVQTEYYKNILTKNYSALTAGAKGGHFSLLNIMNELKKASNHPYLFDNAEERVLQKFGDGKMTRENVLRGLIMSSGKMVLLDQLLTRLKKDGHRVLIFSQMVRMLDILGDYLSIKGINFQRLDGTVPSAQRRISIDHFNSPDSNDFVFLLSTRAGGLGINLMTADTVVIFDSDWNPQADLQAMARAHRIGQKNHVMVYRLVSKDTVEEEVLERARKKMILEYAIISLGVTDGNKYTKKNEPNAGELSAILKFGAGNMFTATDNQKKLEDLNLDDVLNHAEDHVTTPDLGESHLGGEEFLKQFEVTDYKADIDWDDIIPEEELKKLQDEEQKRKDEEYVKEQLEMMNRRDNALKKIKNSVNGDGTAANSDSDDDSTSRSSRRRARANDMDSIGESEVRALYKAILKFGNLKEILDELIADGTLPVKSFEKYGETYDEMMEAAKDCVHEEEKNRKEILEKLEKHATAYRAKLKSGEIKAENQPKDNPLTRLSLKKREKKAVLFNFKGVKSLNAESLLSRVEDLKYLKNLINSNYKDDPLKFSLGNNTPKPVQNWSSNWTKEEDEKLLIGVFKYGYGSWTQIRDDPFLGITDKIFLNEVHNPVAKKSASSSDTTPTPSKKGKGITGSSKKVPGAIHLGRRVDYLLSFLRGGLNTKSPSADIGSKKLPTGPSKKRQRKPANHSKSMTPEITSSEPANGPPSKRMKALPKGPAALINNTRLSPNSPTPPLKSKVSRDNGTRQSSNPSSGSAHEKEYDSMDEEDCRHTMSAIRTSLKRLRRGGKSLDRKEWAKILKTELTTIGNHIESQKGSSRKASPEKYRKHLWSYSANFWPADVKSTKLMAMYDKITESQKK

Chain of Protein translocase subunit SecA (Escherichia coli (strain K12)) (P10408 whole entry): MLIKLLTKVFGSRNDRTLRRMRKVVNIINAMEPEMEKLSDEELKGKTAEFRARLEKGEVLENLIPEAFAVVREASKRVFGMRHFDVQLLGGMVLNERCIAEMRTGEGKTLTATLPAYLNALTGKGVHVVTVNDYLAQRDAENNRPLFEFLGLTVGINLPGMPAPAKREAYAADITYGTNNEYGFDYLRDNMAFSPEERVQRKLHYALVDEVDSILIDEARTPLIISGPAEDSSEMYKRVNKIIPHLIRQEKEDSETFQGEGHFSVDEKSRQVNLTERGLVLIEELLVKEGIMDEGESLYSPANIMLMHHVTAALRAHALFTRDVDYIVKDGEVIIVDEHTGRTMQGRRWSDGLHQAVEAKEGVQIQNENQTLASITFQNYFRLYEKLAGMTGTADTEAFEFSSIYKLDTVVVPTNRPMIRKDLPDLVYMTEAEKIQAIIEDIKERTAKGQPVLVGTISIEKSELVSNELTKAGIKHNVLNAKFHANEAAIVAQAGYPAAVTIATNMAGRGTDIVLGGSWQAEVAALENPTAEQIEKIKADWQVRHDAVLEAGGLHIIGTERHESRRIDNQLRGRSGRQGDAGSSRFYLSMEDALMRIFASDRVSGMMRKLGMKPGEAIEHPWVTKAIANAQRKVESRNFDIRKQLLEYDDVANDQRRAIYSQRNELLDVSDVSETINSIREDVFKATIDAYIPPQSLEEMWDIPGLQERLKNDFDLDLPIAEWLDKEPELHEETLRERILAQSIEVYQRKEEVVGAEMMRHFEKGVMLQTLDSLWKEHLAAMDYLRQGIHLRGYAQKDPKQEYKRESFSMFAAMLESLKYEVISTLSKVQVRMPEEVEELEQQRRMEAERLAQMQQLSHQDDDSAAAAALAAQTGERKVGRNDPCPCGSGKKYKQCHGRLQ
Chain of Sialic acid-binding Ig-like lectin 9 (Homo sapiens) (Q9Y336 whole entry): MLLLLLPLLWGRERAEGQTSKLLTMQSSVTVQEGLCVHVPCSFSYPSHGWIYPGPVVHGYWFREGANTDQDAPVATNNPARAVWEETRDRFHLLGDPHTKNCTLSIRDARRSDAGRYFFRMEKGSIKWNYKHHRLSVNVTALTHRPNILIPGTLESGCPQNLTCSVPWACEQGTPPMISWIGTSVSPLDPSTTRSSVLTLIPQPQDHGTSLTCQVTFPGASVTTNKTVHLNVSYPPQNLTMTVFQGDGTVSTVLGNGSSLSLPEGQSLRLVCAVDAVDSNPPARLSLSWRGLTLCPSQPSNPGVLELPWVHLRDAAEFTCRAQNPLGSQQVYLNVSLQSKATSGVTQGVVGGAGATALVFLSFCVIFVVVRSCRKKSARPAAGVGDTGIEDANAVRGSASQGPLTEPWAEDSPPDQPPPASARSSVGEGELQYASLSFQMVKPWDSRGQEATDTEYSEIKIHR

As for `CN(Cc1ccco1)C(=O)CN1CCCCC1Cn1cccn1` (stereo unspecified), the Percent Effect is 1.65% in [1]; 0% in test [2]; 6.46% in test [3]; -9.17% in test [4]; -1.27% in test [5]; -2.74% in test [6]. For the same compound, the Percent Effect in test [7] was 17.1%; in test [8], -30.8%; in test [9], 4.76%; in [10], 9.41%; in test [11] it was -9.28%.
As to `CN(CCNC(=O)N1CCN(Cc2ccon2)CC1)C1CCCC1`, the Percent Effect was -7% in test [1]; 2.67% in [2]; 3.19% in test [3]; -0.946% in test [4]; 1.85% in test [5]; 4.69% in test [6]. Moreover, the Percent Effect in test [7] is -2.27%; in test [8], 4.26%; in test [9] it was 4.92%; in test [10] it was 8.64%; in [11], -1.28%.
For the compound `O=C(Nc1cccnc1)[C@H]1C[C@@H]2CN(C(=O)NC3CCCC3)C[C@H]1O2`, the Percent Effect in test [1] was -0.299%; in test [2], 13.5%; in [3], 5.36%; in [4] it was -10.3%; in test [5], -6.94%; in test [6] it was 6.69%. In addition, the Percent Effect in test [7] was 24.5%; in [8] it was -1.23%; in test [9] it was 0%; in test [10], 15.4%; in test [11] it was -0.793%.
For the compound `O=c1[nH]c(CCN2CCCC(Cn3cncn3)C2)nc2ccccc12` (stereo unspecified), the Percent Effect in test [1] was -4.26%; in test [2] it was 13.5%; in [3], 0.62%; in test [4], 16.8%; in test [5] it was 6.78%; in test [6], 0.924%. In addition, the Percent Effect was 2.33% in [7]; 14.5% in [8]; 4.95% in test [9]; 11% in test [10]; -3.63% in test [11].
Consider `CN1CC2(CCN(Cc3ccoc3)CC2)COc2ccccc2S1(=O)=O`, for which the Percent Effect in [1] was -0.535%; in [2] it was 2.7%; in test [3], -0.665%; in test [4], 1.6%; in [5] it was -3.23%; in test [6] it was 5.21%. In addition, the Percent Effect was 14.8% in test [7]; 4.83% in test [8]; 7.53% in [9]; 13.6% in [10]; -2.59% in [11].
For the compound `Cc1cc(CN2Cc3ccccc3CC2c2nnc(C)o2)on1` (stereo unspecified), the Percent Effect in test [1] is -3.58%; in test [2] it was 2.6%; in test [3], 6.16%; in test [4], 3.48%; in test [5], 2.25%; in test [6] it was 4.84%. The Percent Effect in test [7] is 0.728%; in [8], -4.28%; in [9] it was 6.67%; in test [10] it was 9.41%; in [11] it was -13.4%.
With `Cn1cnc2c1CCN(Cc1noc(-c3ccccc3)n1)C2`, the Percent Effect is -4.07% in [1]; 15.8% in test [2]; -9.94% in [3]; 14.2% in [4]; 3.08% in test [5]; -2.52% in [6]. The Percent Effect in [7] is 1.27%; in test [8] it was -13.4%; in [9], 6.4%; in test [10] it was 11.1%; in test [11], 0.774%.
As to `COc1ccnc(C(=O)N2CCCC(c3noc(C)n3)C2)c1` (stereo unspecified), the Percent Effect in [1] was -0.16%; in test [2], -7.59%; in test [3], 1.48%; in test [4], 5.56%; in [5] it was -0.85%; in [6], 0.76%. Besides, the Percent Effect in test [7] was 3.03%; in test [8] it was -3.33%; in test [9] it was -2.46%; in [10] it was -1.27%; in test [11], -3.23%.
`CC(C)c1nc(C2CCCN2Cc2ccccc2C#N)no1` (stereo unspecified): the Percent Effect in test [1] is -1.53%; in [2], -13%; in test [3], -3.89%; in test [4], 11.4%; in [5], 5.24%; in test [6], 1.07%. In addition, the Percent Effect in test [7] was -4.22%; in [8], 5.77%; in [9], 5.83%; in test [10], 12.2%; in [11], 73.9%.
Turning to `CCS(=O)(=O)N(C)C1CCN(C(=O)c2cccc(Cl)c2)CC1`, the Percent Effect was -3.98% in test [1]; 16.2% in test [2]; -9.5% in test [3]; 1.05% in test [4]; 4.3% in test [5]; 11.2% in test [6]. Also, the Percent Effect in test [7] is 9.38%; in test [8], -0.31%; in test [9] it was 6.93%; in [10], 11%; in [11] it was -6.5%.
For `Cc1ccccc1N1CCCN(C(=O)CCCS(N)(=O)=O)CC1`, the Percent Effect in [1] is -0.353%; in test [2], 8.22%; in test [3], 25.9%; in [4] it was 2.05%; in [5], -8.62%; in test [6] it was 2.73%. The Percent Effect in test [7] is 23.8%; in test [8] it was 28.3%; in test [9], 3.23%; in test [10] it was 2.5%; in test [11], -13.8%.

Values taken from ChEMBL document CHEMBL3988442, “University of Dundee, Small-Polar-MMV Screening Library” (2021).
